Key:
Details in all cases: concentration: 1 μM, replicates: in singlicate; n = 1
[1] = test system: PRKX
[2] = test system: PRP4
[3] = test system: T1, PYK2
T1 construct: gene PTK2B

[4] = test system: QSK
[5] = test system: RAF1
[6] = test system: RET
[7] = test system: RIOK1
[8] = test system: RIOK2
[9] = test system: RIOK3
[10] = test system: RIPK1
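Also: KINOMEscan kinase panel screen.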

**Q.** Which “%Inh” value [1] does the source give for Cc1ccc(-c2ccc3c(ccc4sc5c(c43)NC[C@@H](C)N=C5N(C)C)n2)cn1 here?
**A.** 0%

**Q.** And the “%Inh” value [2]?
**A.** 0%

**Q.** And the “%Inh” value [3]?
**A.** 0%

**Q.** What about the “%Inh” value [4] of the same compound?
**A.** 0%

**Q.** And the “%Inh” value [5]?
**A.** 0%

**Q.** And the “%Inh” value [6]?
**A.** 0%

**Q.** What about the “%Inh” value [7] of the same compound?
**A.** 0%

**Q.** And the “%Inh” value [8]?
**A.** 0%

**Q.** What about the “%Inh” value [9] of the same compound?
**A.** 0%

**Q.** And the “%Inh” value [10]?
**A.** 0%

**Q.** Which results are given for CCn1c(-c2nonc2N)nc2ccccc21 [SB-693162/GW549034]?
**A.** %Inh [1]: 24%; %Inh [2]: 0%; %Inh [3]: 0%; %Inh [4]: 0%; %Inh [5]: 0%; %Inh [6]: 22%; %Inh [7]: 0%; %Inh [8]: 14%; %Inh [9]: 0%; %Inh [10]: 0%

**Q.** With CCn1c(-c2ccoc2)nc2cnccc21 [SB-733887] as the compound, how does the “%Inh” value [1] read?
**A.** 0%

**Q.** And the “%Inh” value [2]?
**A.** 58%

**Q.** And the “%Inh” value [3]?
**A.** 4%

**Q.** And the “%Inh” value [4]?
**A.** 0%

**Q.** And the “%Inh” value [5]?
**A.** 21%

**Q.** What about the “%Inh” value [6] of the same compound?
**A.** 1%

**Q.** And the “%Inh” value [7]?
**A.** 28%

**Q.** What about the “%Inh” value [8] of the same compound?
**A.** 0%

**Q.** And the “%Inh” value [9]?
**A.** 27%

**Q.** What about the “%Inh” value [10] of the same compound?
**A.** 0%

**Q.** CN1C(=O)C(Nc2ccccc2)=C(c2ccccc2)C1=O [SB-300079] was tested. Which “%Inh” value [1] did it give?
**A.** 0%

**Q.** What about the “%Inh” value [2] of the same compound?
**A.** 2%

**Q.** What about the “%Inh” value [3] of the same compound?
**A.** 6%

**Q.** What about the “%Inh” value [4] of the same compound?
**A.** 0%

**Q.** And the “%Inh” value [5]?
**A.** 44%

**Q.** What about the “%Inh” value [6] of the same compound?
**A.** 0%

**Q.** What about the “%Inh” value [7] of the same compound?
**A.** 13%

**Q.** And the “%Inh” value [8]?
**A.** 0%

**Q.** What about the “%Inh” value [9] of the same compound?
**A.** 0%

**Q.** And the “%Inh” value [10]?
**A.** 0%

**Q.** Cc1cccc(-c2nc(Nc3ccc4c(cnn4C)c3)c3ccccc3n2)n1 [GW876731] was tested. Which “%Inh” value [1] did it give?
**A.** 0%

**Q.** And the “%Inh” value [2]?
**A.** 0%

**Q.** And the “%Inh” value [3]?
**A.** 0%

**Q.** What about the “%Inh” value [4] of the same compound?
**A.** 0%

**Q.** And the “%Inh” value [5]?
**A.** 29%

**Q.** And the “%Inh” value [6]?
**A.** 4%

**Q.** And the “%Inh” value [7]?
**A.** 0%

**Q.** What about the “%Inh” value [8] of the same compound?
**A.** 0%

**Q.** And the “%Inh” value [9]?
**A.** 0%

**Q.** And the “%Inh” value [10]?
**A.** 0%

**Q.** Cl.NS(=O)(=O)c1cccc(Nc2cc(-c3ccc(F)cc3)n[nH]2)c1 [GW824645] was tested. Which “%Inh” value [1] did it give?
**A.** 0%

**Q.** And the “%Inh” value [2]?
**A.** 0%

**Q.** What about the “%Inh” value [3] of the same compound?
**A.** 0%

**Q.** And the “%Inh” value [4]?
**A.** 0%

**Q.** What about the “%Inh” value [5] of the same compound?
**A.** 10%

**Q.** What about the “%Inh” value [6] of the same compound?
**A.** 0%

**Q.** And the “%Inh” value [7]?
**A.** 0%

**Q.** What about the “%Inh” value [8] of the same compound?
**A.** 0%

**Q.** What about the “%Inh” value [9] of the same compound?
**A.** 11%

**Q.** And the “%Inh” value [10]?
**A.** 0%

**Q.** For CCCNC(=O)Nc1ccc(Oc2ncnc3ccn(C)c23)cc1, which “%Inh” value [1] is on record?
**A.** 0%

**Q.** What about the “%Inh” value [2] of the same compound?
**A.** 8%

**Q.** And the “%Inh” value [3]?
**A.** 3%

**Q.** What about the “%Inh” value [4] of the same compound?
**A.** 0%

**Q.** And the “%Inh” value [5]?
**A.** 2%

**Q.** And the “%Inh” value [6]?
**A.** 8%

**Q.** What about the “%Inh” value [7] of the same compound?
**A.** 9%

**Q.** And the “%Inh” value [8]?
**A.** 10%

**Q.** What about the “%Inh” value [9] of the same compound?
**A.** 14%

**Q.** What about the “%Inh” value [10] of the same compound?
**A.** 0%

**Q.** For COc1cccc(C2=C(Nc3cccc(C(=O)O)c3)C(=O)NC2=O)c1 [SB-390770], which “%Inh” value [1] is on record?
**A.** 7%

**Q.** And the “%Inh” value [2]?
**A.** 49%

**Q.** And the “%Inh” value [3]?
**A.** 0%

**Q.** And the “%Inh” value [4]?
**A.** 0%

**Q.** What about the “%Inh” value [5] of the same compound?
**A.** 11%

**Q.** What about the “%Inh” value [6] of the same compound?
**A.** 17%

**Q.** And the “%Inh” value [7]?
**A.** 14%

**Q.** What about the “%Inh” value [8] of the same compound?
**A.** 6%

**Q.** What about the “%Inh” value [9] of the same compound?
**A.** 0%

**Q.** What about the “%Inh” value [10] of the same compound?
**A.** 0%

**Q.** With COc1cccc(C2=C(N(C)c3ccccc3)C(=O)NC2=O)c1 [SB-334865] as the compound, how does the “%Inh” value [1] read?
**A.** 25%

**Q.** What about the “%Inh” value [2] of the same compound?
**A.** 41%

**Q.** What about the “%Inh” value [3] of the same compound?
**A.** 8%

**Q.** And the “%Inh” value [4]?
**A.** 1%

**Q.** And the “%Inh” value [5]?
**A.** 12%

**Q.** What about the “%Inh” value [6] of the same compound?
**A.** 17%

**Q.** What about the “%Inh” value [7] of the same compound?
**A.** 39%

**Q.** What about the “%Inh” value [8] of the same compound?
**A.** 0%

**Q.** What about the “%Inh” value [9] of the same compound?
**A.** 0%

**Q.** And the “%Inh” value [10]?
**A.** 0%
